The supplement of paper PMC3545927
Some of the results follow. No count for the full screen is at hand.

Molecular target: furin, P09958
Assay: furin cleavage Z-score vs untreated control; higher = more cleavage, active = 3.5 or more, inactive = 1 or less, 8 variable residues between constant flanks
In short: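 Abundance of DNA freed from bead-bound 8-mer peptide–cDNA fusions by purified furin was measured as sequencing read counts after PCR adapter tagging. Cutting ran 7.5, 15 or 30 min in 0.01 ml of 50 mM HEPES pH 7.5 with CaCl2 and NaCl at 1:10 enzyme:substrate. The cleavage Z-score expresses these log counts against furin-free reactions after lowess adjustment and median absolute deviation scaling.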

Chain of furin, P09958 (P09958 whole entry): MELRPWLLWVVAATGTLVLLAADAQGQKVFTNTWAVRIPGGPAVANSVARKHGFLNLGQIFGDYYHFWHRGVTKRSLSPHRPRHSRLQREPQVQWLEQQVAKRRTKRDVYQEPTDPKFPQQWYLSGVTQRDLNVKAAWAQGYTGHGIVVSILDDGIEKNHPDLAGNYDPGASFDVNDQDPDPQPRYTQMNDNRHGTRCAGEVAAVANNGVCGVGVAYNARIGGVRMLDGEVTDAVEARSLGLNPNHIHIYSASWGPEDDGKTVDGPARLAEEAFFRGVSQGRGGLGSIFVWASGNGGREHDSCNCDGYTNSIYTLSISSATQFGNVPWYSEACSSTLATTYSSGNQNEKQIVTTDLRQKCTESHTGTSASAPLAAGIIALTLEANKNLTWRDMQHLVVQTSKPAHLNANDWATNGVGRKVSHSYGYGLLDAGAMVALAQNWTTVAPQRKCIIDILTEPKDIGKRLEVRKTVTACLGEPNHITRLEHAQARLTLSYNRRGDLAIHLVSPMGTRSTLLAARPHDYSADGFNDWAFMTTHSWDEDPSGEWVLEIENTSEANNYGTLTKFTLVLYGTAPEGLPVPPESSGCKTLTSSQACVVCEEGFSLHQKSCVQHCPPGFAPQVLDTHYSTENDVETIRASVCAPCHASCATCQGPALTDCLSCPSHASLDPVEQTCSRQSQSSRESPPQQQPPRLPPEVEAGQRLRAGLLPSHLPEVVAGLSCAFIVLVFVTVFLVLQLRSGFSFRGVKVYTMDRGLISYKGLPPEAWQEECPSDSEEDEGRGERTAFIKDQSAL

Row | Sequence | furin cleavage Z-score (7.5 min) | furin cleavage Z-score (15 min) | furin cleavage Z-score (30 min)
1 | CAREMEECSQAGNASASA [HC1793] | 0.916 (inactive) | -0.677 (inactive) | 1.51
2 | CAWETARHTPAGNASASA [HC1569] | 0.673 (inactive) | 0.503 (inactive) | -0.633 (inactive)
3 | CAPKGPVIQMAGNASASA [HC707] | -0.0909 (inactive) | 0.949 (inactive) | 0.762 (inactive)
4 | CAVVNCSMSYAGNASASA [HC2041] | 0.601 (inactive) | 1.6 | -0.0752 (inactive)
5 | CAAPGRDGRDAGNASASA [FS-397] | -0.000356 (inactive) | -1.26 (inactive) | -0.555 (inactive)
6 | CATARRHGRDAGNASASA [FS-878] | 6.42 (active) | 7.12 (active) | 6.27 (active)
7 | CATAARRLRDAGNASASA [FS-382] | 1.54 | 3.67 (active) | 3.74 (active)
8 | CAGRTGRGKPAGNASASA [HC905] | -1.05 (inactive) | -0.843 (inactive) | -1.55 (inactive)
9 | CADSSRIKRRAGNASASA [FS-1449] | 8.08 (active) | 10.6 (active) | 8.94 (active)
10 | CAHKSRKERRAGNASASA [FS-536] | 1.88 | 4.97 (active) | 3.69 (active)
11 | CARKKRLENRAGNASASA [FS-2214] | 1.32 | 0.582 (inactive) | 0.84 (inactive)
12 | CARKKRIKRRAGNASASA [FS-2266] | 13.1 (active) | 14.5 (active) | 11.5 (active)
13 | CADISRIKRGAGNASASA [FS-756] | 2.64 | 4.17 (active) | 2.27
14 | CAWVCCSMSYAGNASASA [HC1988] | 0.172 (inactive) | 0.44 (inactive) | 1.05
15 | CARPLRGVSGAGNASASA [FS-3018] | -0.934 (inactive) | -0.697 (inactive) | -0.66 (inactive)
16 | CAEAALENLVAGNASASA [HC533] | -0.446 (inactive) | -0.46 (inactive) | -1.1 (inactive)
17 | CARLKRRQEEAGNASASA [FS-2709] | -0.805 (inactive) | 0.691 (inactive) | 1.04
18 | CARLKRVVPDAGNASASA [FS-2221] | 3.21 | 5.12 (active) | 6 (active)
19 | CARLKRHPEEAGNASASA [FS-2276] | 1.2 | 3.98 (active) | 3.45
20 | CARLKRAVSEAGNASASA [FS-2704] | 8.88 (active) | 10.6 (active) | 7.25 (active)
21 | CARLDRHVFIAGNASASA [FS-2042] | -0.675 (inactive) | -1.39 (inactive) | -0.0693 (inactive)

Row | Sequence | furin cleavage Z-score (7.5 min) | furin cleavage Z-score (15 min) | furin cleavage Z-score (30 min)
22 | CARLKRIVFDAGNASASA [FS-2570] | 0.11 (inactive) | 0.63 (inactive) | 1.98
23 | CARLKRTNGNAGNASASA [FS-1963] | 0.424 (inactive) | 2.26 | 1.1
24 | CARLKRAVWIAGNASASA [FS-2989] | 5.97 (active) | 7.83 (active) | 8.13 (active)
25 | CARLKKIKDDAGNASASA [FS-1740] | -0.946 (inactive) | -0.774 (inactive) | -1.39 (inactive)
26 | CAEVVTSSWVAGNASASA [HC2217] | 0.949 (inactive) | 3.4 | -0.0256 (inactive)
27 | CANTPCSGSWAGNASASA [HC1841] | -0.658 (inactive) | -0.9 (inactive) | -0.678 (inactive)
28 | CAMEECSQGLAGNASASA [HC1756] | 0.411 (inactive) | 1.43 | 1.65
29 | CATTPCSGCWAGNASASA [HC1920] | -0.899 (inactive) | -0.942 (inactive) | -0.88 (inactive)
30 | CAVVCLSMSYAGNASASA [HC84] | 0.288 (inactive) | -0.622 (inactive) | -0.642 (inactive)
31 | CASFLVFFCFAGNASASA [HC544] | -1.06 (inactive) | -0.337 (inactive) | -0.101 (inactive)
32 | CAGTHGLVSFAGNASASA [HC541] | 1.37 | 0.474 (inactive) | 1.36
33 | CARLKRQVTEAGNASASA [FS-2992] | 11.3 (active) | 12 (active) | 11.2 (active)
34 | CARLKRVEDQAGNASASA [FS-1907] | -1.61 (inactive) | 0.449 (inactive) | -0.817 (inactive)
35 | CARLKRALDFAGNASASA [FS-2219] | 6.13 (active) | 7.48 (active) | 7.29 (active)
36 | CARLKRQPCAAGNASASA [FS-3227] | 0.299 (inactive) | -0.962 (inactive) | -0.478 (inactive)
37 | CAVLATATPPAGNASASA [HC833] | -0.698 (inactive) | -1.92 (inactive) | -0.599 (inactive)
38 | CARDARSVRDAGNASASA [FS-2328] | 2.71 | 4.77 (active) | 5.93 (active)
39 | CARSVRSTRDAGNASASA [FS-1075] | 9.44 (active) | 11 (active) | 9.05 (active)
40 | CARSVRFISNAGNASASA [FS-2821] | -2.17 (inactive) | -0.565 (inactive) | 1.32
41 | CARDARMSDAAGNASASA [FS-2204] | -1.21 (inactive) | 0.407 (inactive) | 0.769 (inactive)
42 | CAREDRAVRDAGNASASA [FS-2413] | -1.11 (inactive) | 0.317 (inactive) | -0.31 (inactive)
